Data taken from PubChem BioAssay (Tox21).
Values joined by “and” are separate entries in the source; they are usually repeats but may differ in a detail not shown here. Equal values may be shown once. Active and inactive are the calls of the source. Unless noted, calls come from the whole dose curve; as a rule, active = well fitted curve in the direction sought with a large enough effect in the repeat runs; inconclusive = weak or mixed curves; inactive = no such curve, though single readings can be large; an effect the other way counts as inactive or inconclusive.

How the values were obtained:
[1] = qHTS assay to identify small molecule antagonists of the thyroid receptor (TR) signaling pathway - cell viability counter screen (AID 743064); note: nearly all actives have a fitted effect of over 50% in size; note: potency is the fitted concentration of half-maximal effect
How it was run: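 Fluorescence from CellTiter-Fluor, added after 23.5 h exposure at 37 °C, reported viability of GH3.TRE-Luc cells co-treated with compound and 1 nM T3. Measured in the same wells as the luciferase TR readout.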

[2] = qHTS assay to identify small molecule antagonists of the thyroid receptor (TR) signaling pathway (AID 743065); note: nearly all actives have a fitted effect of over 55% in size; note: potency is the fitted concentration of half-maximal effect
How it was run: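 GH3.TRE-Luc rat pituitary cells (two TREs driving luciferase) were dosed with compound, then stimulated with 1 nM T3 (final) for 23.5 h at 37 C. ONE-Glo luminescence was the read-out, with CellTiter-Fluor fluorescence as the cytotoxicity counter-screen.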

[3] = test system: thyroid hormone receptor (rat, GH3 cells); assay: qHTS assay to identify small molecule agonists of the thyroid receptor (TR) signaling pathway (AID 743066; calls by dose curve)
[4] = molecular target: Estrogen receptor (Homo sapiens) (UniProt P03372); assay: qHTS assay to identify small molecule antagonists of the estrogen receptor alpha (ER-alpha) signaling pathway (AID 743069; active = well fitted curve in the direction sought with a large enough effect in the signal ratio in the repeat runs, not every such curve was filed as active; inconclusive = weak or mixed curves, or effect the other way; inactive = no such curve, though single readings can be large or run the other way; the % refers to the signal ratio; note: potency is the fitted concentration of half-maximal effect)
How it was run: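 Reporter cells (ER-alpha-bla, HEK293 background) are conditioned overnight in stripped-serum medium (2% charcoal-stripped FBS). Compound and 17beta-estradiol exposure runs 18 hr at 37C, 5% CO2.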

[5] = qHTS assay to identify small molecule antagonists of the estrogen receptor alpha (ER-alpha) signaling pathway - cell viability counter screen (AID 743074; calls by dose curve;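 note: HEK293 cells carrying ER-alpha-UAS-bla reporter stimulated with 17beta-estradiol; nearly all actives have a fitted effect of over 45% in size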; note: potency is the fitted concentration of half-maximal effect)
[6] = molecular target: Estrogen receptor (Homo sapiens) (UniProt P03372); assay: qHTS assay to identify small molecule agonists of the estrogen receptor alpha (ER-alpha) signaling pathway (AID 743075; calls by dose curve;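 note: HEK293 GripTite cells with ER-alpha and UAS-driven beta-lactamase reporter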; note: potency is the fitted concentration of half-maximal effect); conditions: HEK293 ER-alpha-UAS-bla, beta-lactamase FRET ratio, 18 h; activation: at 70.1 µM (top of the series)
[7] = molecular target: Estrogen receptor (Homo sapiens) (UniProt P03372); assay: qHTS assay to identify small molecule agonists of the estrogen receptor alpha (ER-alpha) signaling pathway using the BG1 cell line (AID 743079); conditions: BG1Luc4E2 cells, ERE-luciferase agonist, 22 h; for activation: at 70.3 µM (top of the series); note: potency is the fitted concentration of half-maximal effect; for all read-outs here: nearly all actives have a fitted effect of over 20% in size
[8] = qHTS assay to identify small molecule antagonists of the estrogen receptor alpha (ER-alpha) signaling pathway using the BG1 cell line (AID 743080; calls by dose curve; note: nearly all actives have a fitted effect of over 25% in size; note: potency is the fitted concentration of half-maximal effect)
How it was run: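 Antagonist mode: compounds in DMSO were pinned onto BG1-Luc-4E2 cells alongside 17beta-estradiol agonist, incubated 21.5 h, and ERE-driven luciferase measured with ONE-Glo. Cytotoxicity was multiplexed using CellTiter-Fluor fluorescence.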

[9] = qHTS assay to identify small molecule antagonists of the estrogen receptor alpha (ER-alpha) signaling pathway using the BG1 cell line - cell viability counter screen (AID 743081);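 note: compound given together with 17beta-estradiol as the ER stimulus; nearly all actives have a fitted effect of over 45% in size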; note: potency is the fitted concentration of half-maximal effect
Aromatase (Homo sapiens) = Aromatase (Homo sapiens) (UniProt P11511); assay: qHTS assay to identify aromatase inhibitors (AID 743083); note: nearly all actives have a fitted effect of over 55% in size; note: potency is the fitted concentration of half-maximal effect
% is set by controls: 0 for no effect and ±100 for the full control effect.

Chain of Aromatase (Homo sapiens) (P11511 whole entry, looked up): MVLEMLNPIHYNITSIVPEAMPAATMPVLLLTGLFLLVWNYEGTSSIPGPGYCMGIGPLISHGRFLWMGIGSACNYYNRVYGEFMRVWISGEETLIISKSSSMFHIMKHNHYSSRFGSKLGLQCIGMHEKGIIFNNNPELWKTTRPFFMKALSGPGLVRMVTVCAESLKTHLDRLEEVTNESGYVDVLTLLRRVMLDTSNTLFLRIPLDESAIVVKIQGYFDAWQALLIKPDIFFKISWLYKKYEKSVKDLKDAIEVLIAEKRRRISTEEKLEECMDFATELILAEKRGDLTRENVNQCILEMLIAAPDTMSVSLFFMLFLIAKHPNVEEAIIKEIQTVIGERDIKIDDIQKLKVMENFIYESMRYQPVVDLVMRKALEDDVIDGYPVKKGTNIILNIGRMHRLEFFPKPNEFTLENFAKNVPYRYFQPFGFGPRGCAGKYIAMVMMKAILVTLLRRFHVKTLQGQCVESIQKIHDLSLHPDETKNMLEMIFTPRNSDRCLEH
Chain of Estrogen receptor (Homo sapiens) (P03372 whole entry, looked up): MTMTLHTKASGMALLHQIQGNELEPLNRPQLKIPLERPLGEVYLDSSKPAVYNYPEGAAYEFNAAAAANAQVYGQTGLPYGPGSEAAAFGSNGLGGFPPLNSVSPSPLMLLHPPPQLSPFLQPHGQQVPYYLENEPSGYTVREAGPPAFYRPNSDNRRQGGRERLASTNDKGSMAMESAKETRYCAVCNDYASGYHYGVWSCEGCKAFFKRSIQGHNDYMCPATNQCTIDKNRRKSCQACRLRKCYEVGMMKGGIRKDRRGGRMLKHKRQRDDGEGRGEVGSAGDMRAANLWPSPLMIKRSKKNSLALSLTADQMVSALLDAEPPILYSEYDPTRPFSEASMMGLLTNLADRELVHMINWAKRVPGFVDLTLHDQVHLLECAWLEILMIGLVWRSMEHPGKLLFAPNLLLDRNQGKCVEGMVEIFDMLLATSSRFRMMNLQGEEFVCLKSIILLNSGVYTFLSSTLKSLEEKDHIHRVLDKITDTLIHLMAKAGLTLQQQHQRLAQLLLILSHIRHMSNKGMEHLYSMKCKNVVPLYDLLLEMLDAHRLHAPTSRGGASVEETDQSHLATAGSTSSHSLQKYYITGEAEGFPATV

Clc1ccc2nsnc2c1NC1=NCCN1
inactive: Potency [1] | Potency [2] | Potency [3] | Potency [4] | Potency [5] | Potency [6] | activation [7] 1.06% | Potency [8] | Potency [9] | Potency (Aromatase (Homo sapiens))

CCCCCCCCCCCCCCCC(=O)OC[C@H](O)[C@H]1OC(=O)C(O)=C1O
inactive: Potency [1] | Potency [2] | Potency [3] | Potency [4] | Potency [5] | Potency [6] | activation [7] 0.436% and 6.85% | Potency [8] | Potency [9] | Potency (Aromatase (Homo sapiens))

CC(C)(C)C(=O)OCOC(=O)C1N2C(=O)CC2S(=O)(=O)C1(C)C (stereo unspecified)
inactive: Potency [1] | Potency [2] | Potency [3] | Potency [5] | Potency [6] | activation [7] -1.04% | Potency [8] | Potency [9] | Potency (Aromatase (Homo sapiens))
active: Potency [4] 3.38 µM [inconclusive]

NC(=O)NS(=O)(=O)c1ccc(N)cc1
inactive: Potency [1] | Potency [2] | Potency [3] | Potency [4] | Potency [5] | Potency [6] | Potency [8] | Potency (Aromatase (Homo sapiens))

Oc1ccc(N=Nc2ccccc2)cc1
active: Potency [1] 49.2 µM | Potency [2] 61.9 µM | Potency [4] 39.4 µM [inconclusive] | Potency [6] 49.6 µM [inconclusive] | Potency [7] 6.19 µM
inactive: Potency [3] | Potency (Aromatase (Homo sapiens))

C/C=C(\C)C(=O)OCc1ccccc1
inactive: Potency [1] | Potency [2] | Potency [3] | Potency [5] | Potency [9] | Potency (Aromatase (Homo sapiens))

C[C@H](CCC(=O)O)[C@H]1CC[C@H]2[C@@H]3CC[C@@H]4C[C@H](O)CC[C@]4(C)[C@H]3CC[C@]12C
inactive: Potency [3] | Potency [6] | activation [7] -1.63% and -14.3% | Potency [8] | Potency [9] | Potency (Aromatase (Homo sapiens))
active: Potency [1] 27.2 µM and 54.5 µM | Potency [2] 17.2 µM and 30.6 µM | Potency [5] 54.9 µM

CCCCCCCCS(=O)C(C)Cc1ccc2c(c1)OCO2 (stereo unspecified)
active: Potency [1] 69.9 µM | Potency [2] 62.3 µM
inactive: Potency [3] | Potency [5] | Potency [6] | Potency [9]

c1ccc(CSCc2ccccc2)cc1
inactive: Potency [1] | Potency [2] | Potency [3] | Potency [5] | Potency [9] | Potency (Aromatase (Homo sapiens))

COc1cc(-c2ccc(N=C=O)c(OC)c2)ccc1N=C=O
inactive: Potency [1] | Potency [2] | Potency [3] | Potency [5] | Potency [9] | Potency (Aromatase (Homo sapiens))

C=CC(=O)OCC(CO)(COC(=O)C=C)COC(=O)C=C
active: Potency [1] 2.44 µM and 2.17 µM | Potency [2] 1.73 µM and 1.72 µM | Potency [5] 39 µM and 49 µM | Potency [6] 13.9 µM [inconclusive] and 12.3 µM [inconclusive] | Potency [9] 27.4 µM and 27.3 µM | Potency (Aromatase (Homo sapiens)) 2.74 µM and 5.45 µM
inactive: Potency [3]

CCC(C)Nc1ccc(NC(C)CC)cc1 (stereo unspecified)
inactive: Potency [3]
active: Potency [1] 14 µM | Potency [2] 14 µM | Potency [4] 22.3 µM [inconclusive] | Potency [5] 25 µM | Potency [9] 24.8 µM | Potency (Aromatase (Homo sapiens)) 3.93 µM

COc1cc(-c2nc(NC(=O)c3cc4cc(C)cc(C)c4n3CC(=O)O)sc2CCC2CCCCC2)c(OC)cc1Cl
active: Potency [1] 12.5 µM | Potency [2] 11.2 µM | Potency [4] 3.57 µM [inconclusive] | Potency [5] 28.3 µM | Potency (Aromatase (Homo sapiens)) 25 µM
inactive: Potency [3] | Potency [9]

CCCCCCOC(=O)c1ccc(O)cc1
inactive: Potency [1] | Potency [2] | Potency [3] | Potency [5] | Potency [9]
active: Potency [6] 49 µM [inconclusive] and 24.5 µM [inconclusive] | Potency [7] 5.45 µM and 17.2 µM

Oc1ccc(C2(c3ccc(O)cc3)CC3CC2C2CCCC32)cc1 (stereo unspecified)
inactive: Potency [3] | Potency [9]
active: Potency [1] 26.2 µM | Potency [2] 29.4 µM | Potency [4] 0.0592 µM [inconclusive] | Potency [8] 1.31 µM | Potency (Aromatase (Homo sapiens)) 1.86 µM

Clc1ccc2n[nH]nc2c1
inactive: Potency [1] | Potency [2] | Potency [3] | Potency [5] | Potency [9] | Potency (Aromatase (Homo sapiens))

CCCCN(CCCC)c1ccc(C(=O)c2ccccc2C(=O)O)c(O)c1
active: Potency [1] 55 µM | Potency [2] 55 µM | Potency [5] 49.4 µM
inactive: Potency [3] | Potency [9] | Potency (Aromatase (Homo sapiens))

C[n+]1ccn(Cc2ccccc2)c1
inactive: Potency [1] | Potency [2] | Potency [3] | Potency [4] | Potency [6] | Potency [9] | Potency (Aromatase (Homo sapiens))

Cc1[nH]nc2c1N=C(c1ccccc1Cl)c1cc([N+](=O)[O-])ccc1N2
active: Potency [1] 27.3 µM | Potency [2] 19.3 µM | Potency [5] 6.92 µM | Potency [9] 54.5 µM
inactive: Potency [3]

CC(C)OC(=O)c1cc2c(OCC(O)CNC(C)(C)C)cccc2[nH]1 (stereo unspecified)
active: Potency [1] 13.3 µM | Potency [2] 21.1 µM
inactive: Potency [3] | Potency [5] | Potency [9] | Potency (Aromatase (Homo sapiens))

O=C(Nc1cccc([N+](=O)[O-])c1)c1cc2ccccc2cc1O
inactive: Potency [3] | Potency [6]
active: Potency [1] 1.72 µM | Potency [2] 0.864 µM | Potency [5] 49 µM | Potency [8] 8.63 µM | Potency (Aromatase (Homo sapiens)) 2.73 µM

C/C=C1/C(=O)C[C@H]2[C@@H]3CCC4=CC(=O)CC[C@]4(C)[C@H]3CC[C@]12C
active: Potency [2] 9.66 µM
inactive: Potency [1] | Potency [3] | Potency [5] | Potency [6] | Potency [9]
